# Assay outcomes (PubChem BioAssay)
# PP1 counter – PP1-alpha (human) inhibition in PP5 counter-screen | purified PP1alpha, OMFP fluorescence | 0.9% of 320,000 active | inhibition, % at 6.7 µM | P62136;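 active = inhibition above the mean inhibition of all tested compounds plus 3 SD, computed separately for each screening campaign, cut at about 15% in these data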
# Rpn11 block – blocks the human proteasome subunit Rpn11. human 26S proteasome, Ub4-pepOG fluorescence polarization; 20S core pre-blocked with epoxomicin. inhibition, % at 20 µM. AID 588493. 0.59% of 360,000 active. O00487;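 active = inhibition at 20 µM, scaled to each plate's controls, above about 33%, limit read from the data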
# PREPL inh – inhibitors of human prolyl oligopeptidase-like enzyme PREPL | AID 2751 | inhibition, % at 5.96 µM | 0.68% of 320,000 active | recombinant PREPL, fluorescence polarization activity-based probe; in the data active = inhibition above about 43%;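 also: 0% = enzyme with DMSO and 100% = wells lacking enzyme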
# PP5 inh – PP5 (human) phosphatase inhibition; inhibition, % at 6.7 µM; AID 1987; P53041; 0.18% of 320,000 active; purified PP5c, OMFP substrate fluorescence;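 active = inhibition above the campaign's mean inhibition across all tested compounds plus 3 SD, cut at about 9.5% in these data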;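 also: 0% = DMSO only and 100% = 100 µM cantharidin control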
# Target sequence (P53041 whole entry, looked up): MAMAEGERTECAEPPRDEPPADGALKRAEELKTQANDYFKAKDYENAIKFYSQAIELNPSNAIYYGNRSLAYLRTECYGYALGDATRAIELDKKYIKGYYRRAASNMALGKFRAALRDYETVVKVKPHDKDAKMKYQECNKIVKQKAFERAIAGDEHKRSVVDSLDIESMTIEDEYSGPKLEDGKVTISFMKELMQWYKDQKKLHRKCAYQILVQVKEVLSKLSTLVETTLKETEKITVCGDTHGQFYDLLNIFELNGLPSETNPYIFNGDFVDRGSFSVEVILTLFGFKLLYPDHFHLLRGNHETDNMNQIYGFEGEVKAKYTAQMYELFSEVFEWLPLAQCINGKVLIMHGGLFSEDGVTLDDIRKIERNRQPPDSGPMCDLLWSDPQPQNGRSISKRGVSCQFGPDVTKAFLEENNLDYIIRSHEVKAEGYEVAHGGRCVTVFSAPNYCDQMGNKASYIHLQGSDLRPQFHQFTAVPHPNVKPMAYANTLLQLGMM
# NadD inh – inhibitors of Staphylococcus aureus NadD. 0.78% of 360,000 active. inhibition, % at 20 µM. purified NadD enzyme, colorimetric absorbance read-out; in the data active = inhibition above about 26%
# Numbers without * were called inactive; · = no result shown; ! = not confirmed by another sample. Sampled rows, rich in hits. Any-hit rate of the full collection: about 2.4%.
SMILES,PP1 counter,Rpn11 block,PREPL inh,PP5 inh,NadD inh
O=C(Nc1nc(-c2cccc([N+](=O)[O-])c2)cs1)C(c1ccccc1)c1ccccc1,3,-1,3,3,12
CCN(CC)CCOC(=O)c1ccc(NC(=O)CCCN2C(=O)S/C(=C/c3ccc(OC)cc3)C2=S)cc1,10,68*,-1,3,11
Cc1cc(C)cc(-c2nnc(SCc3ccc(C(=O)O)cc3)o2)c1,6,1,9,3,-4
COc1ccccc1N=c1scc(-c2ccc3c(c2)NC(=O)CO3)n1CC1CCCO1 (centres undefined),3,6,12,2,10
Nc1ccc(O)c2c1C(=O)c1ccccc1C2=O,2,-126,51*,4,9
CC(C)C[C@H]1CN(CCCC[C@H]2CNC(=O)C(=O)N2Cc2ccccc2)C(=O)C(=O)N1CCc1ccc(O)cc1,·,·,·,·,12
O=C(N/N=C/c1ccco1)/C(=C/c1cccc([N+](=O)[O-])c1)NC(=O)c1ccccc1,-2,4,47*,-1,3
O=C(C[n+]1ccc(C(=O)N/N=C/c2ccc(OCc3ccccc3)cc2)cc1)c1ccccc1,6,4,50*,2,24
COc1ccc(OCCCC(=O)OCC(=O)c2ccc3c(c2)NC(=O)CO3)cc1,1,-3,2,-1,-5
COC(=O)c1ccc2c(c1C(=O)OC)CN(S(=O)(=O)C(C)(C)C)[C@@H]2CCO,·,-4,·,·,0
CCc1sc(C(=O)N(CCOC)c2c(N)n(Cc3ccccc3)c(=O)[nH]c2=O)cc1C,·,2,·,·,0
NS(=O)(=O)c1ccc2c(c1)C1C=CCC1C(C1CC=CCC1)N2 (centres undefined),11,-16,41,3,39*
COc1ccc(OC)c(Nc2nc(-c3sc(N)nc3C)cs2)c1,4,17,25,3,32*
O=C1NC(=S)S/C1=C\c1cc(Cl)ccc1Cl,·,22,·,·,6
O=C(NCc1cccc(C(F)(F)F)c1)c1ccc2nc([C@@H]3O[C@H](CO)[C@@H](O)[C@H]3O)[nH]c2c1,·,-9,·,·,-1
COc1ccc(-c2[nH]c(-c3ccc(Cl)cc3)nc2SCC(=O)Nc2nccs2)cc1,16*,9,18,5,5
CSCCC(NC(=O)c1ccccc1Br)C(=O)NCC(c1ccco1)N1CCCCC1 (centres undefined),4,4,0,1,-4
C=CCc1cccc2cc(C(=O)Nc3ccc(S(=O)(=O)Nc4nnc(CC)s4)cc3)c(=O)oc12,0,5,-10,2,50*
COc1ccc(NC(=O)CSc2ncccn2)cc1S(=O)(=O)N1CCCCC1,-4,-1,2,0,0
Cc1ccc(C(=O)C2=C(O)C(=O)N(Cc3ccco3)C2c2cccc(Cl)c2)o1 (centres undefined),25*,10,0,0,15
C=CCN1C(=O)/C(=C2/Sc3ccccc3N2CC)SC1=S,2,·,-5,2,5
O=C(CCN1C(=O)/C(=C/c2ccccc2Cl)SC1=S)Nc1cccnc1,15*,-1,5,5,11
COC(=O)c1ccc(=O)c2nc3/c(=C/O)c(O)cc(=O)c3[nH]c12,49*,27,25,2,-7
N[C@@H](Cc1cc(I)c(Oc2cc(I)c(O)c(I)c2)c(I)c1)C(=O)O,16*,·,-8,1,·
CCCCCCc1cc2cc(C(=O)NCc3ccccc3)c(=N)oc2cc1O,-4,·,12,4,31*
SMILES,PP1 counter,Rpn11 block,PREPL inh,PP5 inh,NadD inh
O=C(O)c1ccccc1-c1ccccc1C(=O)Nc1ccc2c(c1)[nH]c(=O)c1ccccc12,15*,30,7,2,5
COc1ccc(-c2[nH]c3ccccc3c2SCCN)cc1,-3,-2,55*,-1,-2
O=C(CN1C(=O)CCC1=O)Nc1nc(-c2nc3ccccc3s2)cs1,-2,7,-18,0,2
N#Cc1cccc(C(=O)Nc2ccc(S(=O)(=O)Nc3nccs3)cc2)c1,·,2,23,·,1
CCCn1c(CCC(=O)O)nc2cc(S(=O)(=O)N3CCCC3)ccc21,-2,15,-39,-1,4
COc1cc(/C=C(\C#N)c2nc3ccccc3[nH]2)ccc1OC(=O)c1ccco1,5,19,80*,4,18
O=C(CCC(=O)N1CCCCC1)Nc1nnc(C2CCCCC2)s1,-4,-1,7,-2,-2
CCN(CC)CC(C)CNC(=O)C1(O)c2ccccc2NC(=O)N1c1ccc(Cl)c(Cl)c1 (centres undefined),15*,-1,-5,2,-2
COCc1nnc(NC(=O)c2ccc(S(=O)(=O)N3CCCc4ccccc43)cc2)o1,17*,0,-4,1,11
CC(C)(C)C1CCc2nc(NC(=O)Cc3cn4ccsc4n3)sc2C1 (centres undefined),16*,4,-1,6,16
CCOc1ccccc1C(=O)NC(C(=O)OCC(=O)Nc1nnc(-c2ccccc2)o1)C(C)C (centres undefined),16*,5,-12,1,23
COc1cc(NC(=O)OCc2ccccc2)c2ncccc2c1,·,4,·,·,-1
CCC1=NN2C(=N)/C(=C\c3ccc(OCCOc4ccccc4OC)cc3)C(=O)N=C2S1,-1,-2,1,0,25*
COc1ccc(Cc2c(C3CCCCC3)nc3ccc(Br)cn23)c(C)c1,·,-3,·,·,5
O=C(NC1CCCc2ccccc21)c1cccc(S(=O)(=O)N2CCN(c3ccccc3)CC2)c1 (centres undefined),15*,-4,-5,5,20
COCCNc1ncnc2c1ncn2[C@H]1CN(Cc2ccccc2)C[C@@H](CO)O1,·,1,·,·,1
COc1cc(CCC(=O)OCC(=O)N2CCc3ccccc32)cc(OC)c1OC,17*,-4,-5,3,-10
COc1ccccc1NC(=O)c1ccccc1Nc1ccccc1,3,0,2,0,-7
O=C1CCNc2cc3ccccc3cc21,8,-39,21,5,31*
C#CCn1c(=NC(=O)c2ccc(Br)s2)sc2cccc(OC)c21,16*,6,-19,0,8
O=C(CCCN1C(=O)/C(=C/c2ccccc2Cl)SC1=S)Nc1cccnc1,17*,5,-5,3,-4
Cc1[nH]c2ccccc2c1/C=N/Nc1ccccc1[N+](=O)[O-],7,0,51*,6,-4
O=S(=O)(NCCCCNS(=O)(=O)c1ccc(F)cc1)c1ccc(F)cc1,-1,-3,5,1,-10
Cc1cc(CN2CCCC(C(=O)Nc3ccc(-c4nc5ccccc5[nH]4)cc3)C2)n[nH]1 (centres undefined),3,5,-12,-1,-7
Cc1ccc(Cl)cc1N1CCN(C(=O)CSc2ccsc2[N+](=O)[O-])CC1,17*,2,17,5,21
